ChEMBL document CHEMBL4513216, “Probing the Open Global Health Chemical Diversity Library for Multistage-Active Starting Points for Next-Generation Antimalarials” (ACS Infect Dis, 2020)
In all, about 65,000 compounds went through this assay and about 2,100 (3.2%) showed an effect of 50% or more. The median lay at about -52%. Only a selection was taken, and strong results are over-represented in it overall.

test system: Plasmodium falciparum; experiment: Screen against P. falciparum Asexual Blood Stage (ABS), at 5uM; assay type: functional, Dd2; conditions: tested at 5 uM

Compound	INHIBITION [%]
O=C1NCC2(CCCN(Cc3ccccc3F)C2)Oc2ccccc21 (stereo not given)	-20.4
CC(C)NC(=O)C1CCC2(CCN(Cc3cnn(C)c3)CC2)CO1 (stereo not given)	-63.9
Cc1nc(C)n(CC2CCCN2Cc2nc(N)c3ccccc3n2)n1 (stereo not given)	-98.4
CCS(=O)(=O)CCNc1nc(C2CCCC2)nc2c1cnn2C	-115
CNC(=O)c1cccc(CNC(C)c2ccc(F)cc2N(C)C)c1 (stereo not given)	-107
Cc1ccc(N2CCO[C@H]3CN(C(=O)c4cccc(C)n4)C[C@H]32)nn1	-46.4
Cn1cc(CNC2CCC(O)CC2)c(-c2cc3ccccc3o2)n1 (stereo not given)	-29
CC(C)CC(C)NC1CCN(c2cccc(-c3cscn3)c2)CC1 (stereo not given)	51.8
Cn1cc(CNCCn2cccn2)c(-c2cccnc2)n1	-42
CN(Cc1ccco1)C1CCC12CCN(C(=O)c1ccnnc1)CC2 (stereo not given)	53.3
COC(=O)c1ccc(S(=O)(=O)NC2CNC(=O)C2)cc1 (stereo not given)	-28.8
CCCN1CCC(NCc2ccncc2)CC1	-47.1
CN(Cc1ccco1)C[C@H]1OC[C@@H]2CCN(Cc3nccs3)C[C@@H]21	11.4
COc1c(CNC2CCc3ccccc32)c(C(C)C)nn1C (stereo not given)	62.5
CC(C)(C)OC(=O)NC(C)(C(N)=O)c1cccc(Cl)c1 (stereo not given)	-135
COc1ccc(CN2C[C@H](OCC3CCOCC3)[C@H]3COC[C@H]32)cc1	-12.7
CC(=O)N1CCc2[nH]nc(C(=O)N3CCOCC3)c2C1	-75.4
CCCn1ncc(CN2C[C@@H]3CCCN3C[C@@H]2CCSC)c1C	29.3
COc1cc(F)ccc1-c1ncccc1NC(=O)C(C)C	-81.8
COc1ccc(N2CCN(CC(O)c3cc(C)ccc3C)CC2)cc1 (stereo not given)	31.4
COc1ccc(OCC2CCCN(Cc3ccncc3)C2)cc1 (stereo not given)	4.05
CC(C)Cn1nc(-c2ccc(C(=O)O)cc2)cc1-c1ccc(F)cc1	-57.3
CC1c2ncc(CN3CCN(C)CC3)n2CCN1Cc1ccccn1 (stereo not given)	-124
COc1cccc([C@H]2CN(C(=O)c3ccccc3)[C@@H]3CCCN[C@H]23)c1	56.5
O=C(C1CCOCC1)N1CCO[C@H]2[C@H](Oc3ccccn3)CC[C@@H]21	-53.1

Compound	INHIBITION [%]
COc1cc(C)ccc1S(=O)(=O)N[C@H]1CN(C(C)=O)C[C@@H]1C1CC1	-120
Cc1ncsc1CN1C[C@H](C(=O)NC2CCCC2)[C@@H]2CCO[C@@H]2C1	1.73
Cc1ccc(-c2noc(CN3CCn4c(nnc4C4CC4)C3)n2)cc1	-44.9
Cc1cc(S(=O)(=O)N2CCC(S(C)(=O)=O)C2)ccc1F (stereo not given)	-22.2
Cc1[nH]c2ccccc2c1CCNc1ncnc2c1CCNCC2	-68.4
Cc1cccc(CN2C[C@@H]3OCCN(c4ccnc(N(C)C)n4)[C@@H]3C2)c1	52.5
CCCc1nc(C(C)(C)NC(=O)C2CC(=O)N(CC)C2)no1 (stereo not given)	-33.1
Fc1cccc(-n2ccc(CN3CCCCC3Cn3cncn3)n2)c1 (stereo not given)	-44.8
Cc1cccc(C(CNC(=O)NCc2cc[nH]n2)N2CCOCC2)c1 (stereo not given)	53
Cc1c(C(=O)NCCC(=O)N2CCCC2)cccc1-c1ccccn1	-47.4
Cc1ccccc1C1(CNCc2cnc(N3CCOCC3)nc2)CC1	50.8
CCNC(=O)NC(=O)CN1CCC(c2cccc(F)c2)C1 (stereo not given)	-4.74
COc1ccc(NC(=O)c2nc3ccccc3n(C)c2=O)cc1OC	-33.5
CN1CCO[C@@H]2CN(S(=O)(=O)c3cccs3)CC[C@@H]2C1	-22.2
CCc1nnc(Nc2cccc(C3CCN(c4cnccn4)CC3)n2)s1	55.5
CCc1ccccc1N1CC(c2nnc(N)s2)CC1=O (stereo not given)	-94.9
Cc1csc(CCCNC(=O)NC2CC(=O)N(C(C)(C)C)C2)n1 (stereo not given)	-57
CN(C)C(=O)c1cnc2n1CCN(Cc1cccnc1)C2	-6.2
c1cnn(CCC2CCCCN2Cc2cnc(C3CCCCC3)nc2)c1 (stereo not given)	-9.85
COc1ccc2nc(C[C@@H]3C[C@@H](C(C)C)[C@H](CN)C=C3C)[nH]c2n1	68.7
Cc1nn(C)c(Cl)c1CNCc1cccnc1N1CCOCC1	-69.2
Cc1ccc(CCC(=O)N2CCC(Nc3cccnn3)CC2)cc1	-69.1
Cc1nc(C)n(CC2CCCN(CC(=O)Nc3cc(C)on3)C2)n1 (stereo not given)	3.79
CCC(=O)N(C)C1CCN(Cc2ncc(C)c(OC)c2C)CC1	-102
CCC(CO)NCc1ccc(-c2ccccc2F)o1 (stereo not given)	-35.5
